LmPK inhibitor – qHTS Assay for Inhibitors of Leishmania Mexicana Pyruvate Kinase (LmPK) | 0.37% of 290,000 active | AID 1721, 2009 | Q27686 | purified LmPK, Kinase-Glo ATP luminescence, 1 h | Potency, µM (series often up to 57.5 µM), most hits filed as inhibitors
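qHTS format; LmPK 0.1 nM; substrates PEP 0.5 mM and ADP 0.1 mM. One-hour room-temperature incubation, then coupled luciferase luminescence; 0.5 nM enzyme wells mark activation.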
Sm TGR block – qHTS Assay for the Inhibitors of Schistosoma Mansoni Peroxiredoxins | Schistosoma mansoni thioredoxin glutathione reductase (TGR), Q962Y6 | 3% of 360,000 active | purified TGR, DTNB reduction, TNB absorbance 405 nm | Potency, µM (top dose mostly 114 µM), most hits filed as inhibitors; note: nearly all actives have a fitted effect of over 60% in size
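First, TGR (20 nM dispensed) and NADPH were mixed with compound. Second, a 15 min room-temperature incubation followed. Third, further NADPH and then DTNB were added to start the reaction. Finally, TNB absorbance was monitored kinetically.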
RE007 growth inh – qHTS Assay for Inhibitors of the HIV-1 protein Vpr | S. pombe RE007 Vpr strain, BacTiter-Glo ATP luminescence, 24 h | Potency, µM (titrated, usually from 92.2 µM), hits mostly inhibitors | 0.21% of 360,000 active | AID 651644, 2012; active = well fitted falling curve with a large enough effect; inconclusive = small, poorly fitted or top-dose-only effect; inactive = no such curve, though single readings can be large or run the other way; note: nearly all actives have a fitted effect of over 50% in size
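Fission yeast strain RE007, carrying one chromosomally integrated HIV-1 vpr copy, was seeded at OD 0.01 in PMG+AL medium with 23 nL pinned compound. After 24 h at 30 °C and 99% humidity, viability was read by BacTiter-Glo luminescence.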
TbPYK inhibitor – qHTS of Trypanosoma Brucei Inhibitors; TbPYK enzyme, Kinase-Glo Plus ATP luminescence, 45 min; 0.12% of 410,000 active; Potency, µM (top dose mostly 76.8 µM), most hits filed as inhibitors; pyruvate kinase (Trypanosoma brucei), Q57TT1; note: nearly all actives have a fitted effect of over 50% in size
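Readout: single end-point luminescence (Kinase-Glo Plus, 10 min). Reaction conditions were TbPYK/substrate plus 130 uM ADP, 45 min at RT, pH 7.2 TEA buffer. No-enzyme wells served as controls, and data were normalized before concentration-response fitting.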
Giardia FBPA inh-1 – qHTS Assay for Inhibitors of Fructose-1,6-bisphosphate Aldolase from Giardia Lamblia. A8B2U2. purified Giardia FBPA. Potency, µM (titrated, usually from 59.6 µM), usual class: inhibitors. 0.71% of 290,000 active; note: nearly all actives have a fitted effect of over 55% in size
Target sequence (A8B2U2 whole entry, looked up): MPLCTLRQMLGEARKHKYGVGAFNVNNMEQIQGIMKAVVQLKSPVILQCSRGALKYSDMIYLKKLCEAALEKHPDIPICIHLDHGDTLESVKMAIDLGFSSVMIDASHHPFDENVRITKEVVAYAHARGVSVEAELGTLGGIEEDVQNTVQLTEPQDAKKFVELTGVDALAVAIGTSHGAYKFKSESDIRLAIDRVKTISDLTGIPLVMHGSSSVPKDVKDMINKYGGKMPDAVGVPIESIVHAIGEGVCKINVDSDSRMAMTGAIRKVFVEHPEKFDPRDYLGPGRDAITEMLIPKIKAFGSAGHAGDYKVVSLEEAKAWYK
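40 nM FBPA preincubated 10 min at RT with compound (up to 57.5 uM final), then substrate plus GAPDH/TPI/NAD/arsenate coupling and diaphorase/resazurin added. Fluorescence read after 20 min at RT, 525/598 nm.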
Giardia growth – qHTS Assay for Inhibitors of Fructose-1,6-bisphosphate Aldolase from Giardia Lamblia: Giardia lamblia growth inhibition; shares compounds with Giardia FBPA inh-1; Giardia lamblia trophozoite growth inhibition; Potency, µM (highest dose often 57.5 µM), most hits filed as inhibitors; 5% of 1,500 active; AID 2785, 2010;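 note: trophozoites exposed to compound for 48 h at 37 °C; nearly all actives have a fitted effect of over 70% in size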
Mammal cell tox – qHTS Assay for Inhibitors of Fructose-1,6-bisphosphate Aldolase from Giardia Lamblia: Mammalian cellular toxicity; shares compounds with Giardia FBPA inh-1; mammalian cell viability counter-screen, qHTS; Potency, µM (series often up to 57.5 µM), actives largely listed as inhibitors; 4% of 1,500 active;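 note: Chinese hamster ovary cells used as mammalian cytotoxicity surrogate; viability measured as cellular ATP by luminescence; compound exposure lasted 48 h before reading; nearly all actives have a fitted effect of over 60% in size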
Giardia FBPA inh-2 – qHTS Assay for Inhibitors of Fructose-1,6-bisphosphate Aldolase from Giardia Lamblia: Primary screen confirmation. shares compounds with Giardia FBPA inh-1. purified Giardia aldolase enzyme activity, qHTS. Potency, µM (doses to about 57.5 µM), actives largely listed as inhibitors. 5% of 1,500 active; note: nearly all actives have a fitted effect of over 45% in size
Rabbit aldolase – qHTS Assay for Inhibitors of Fructose-1,6-bisphosphate Aldolase from Giardia Lamblia: Rabbit FBPA Selectivity | shares compounds with Giardia FBPA inh-1 | Rabbit muscle FBPA enzyme inhibition, selectivity counter-screen | Potency, µM (doses to about 57.5 µM), most hits filed as inhibitors | 4% of 1,500 active; note: nearly all actives have a fitted effect of over 60% in size
GAPDH coupling – qHTS Assay for Inhibitors of Fructose-1,6-bisphosphate Aldolase from Giardia Lamblia: Coupling assay counterscreen confirmation; shares compounds with Giardia FBPA inh-1; GAPDH coupling enzyme counterscreen, biochemical, qHTS; Potency, µM (titrated, usually from 57.5 µM), usual class: inhibitors; 6% of 1,500 active; AID 2795, 2010; note: nearly all actives have a fitted effect of over 55% in size
Hits are given with their value; n = inactive; u = inconclusive; x = no result given; ! = not active in a repeat; [ ] = remark or other dose. In the library only some 3.3% were active in any assay of this set; here they are far more common. Unless noted, calls come from the whole dose curve; as a rule, active = well fitted curve in the direction sought with a large enough effect; inconclusive = small, poorly fitted or top-dose-only effect, or another doubt; inactive = no such curve, though single readings can be large; an effect the other way counts as inactive or inconclusive.

SMILES	LmPK inhibitor	Sm TGR block	RE007 growth inh	TbPYK inhibitor	Giardia FBPA inh-1	Giardia growth	Mammal cell tox	Giardia FBPA inh-2	Rabbit aldolase	GAPDH coupling
COc1cc(OC)cc(-c2c(Sc3ccccc3)c3cc(-c4cnc(N5CCOCC5)nc4)ccc3n2C)c1	x	x	n	n	x	x	x	x	x	x
COC(=O)c1ccc(C(=O)OC)c(NC(=O)CN2CCN(c3ccc(OC)cc3)CC2)c1	n	n	n	n	n	x	x	x	x	x
CCC(=O)NC(c1ccccc1Cl)c1c(O)ccc2ccccc12 (configuration not stated)	n	n	n	n	n	x	x	x	x	x
CC(C)(C)c1ccc(OCCCC(=O)NNC(=O)c2ccccc2O)cc1	x	n	n	n	x	x	x	x	x	x
O=C(N/N=C/c1cc2c(cc1Br)OCO2)c1ccccn1	u	n	n	n	n	x	x	x	x	x
CNC(=O)c1c(C)[nH]c(=S)c(C#N)c1-c1ccco1	n	32µM	n	7.9µM	13µM	n[10.4 µM]	n	n	n	n
CCC1CCCCN1S(=O)(=O)c1ccc(C(=O)Nc2nnc(C3CC3)o2)cc1 (configuration not stated)	n	n	n	n	25µM	n[10.4 µM]	n	n	n	n
COCC(=O)N/N=C/c1c(C)[nH]n(-c2ccccc2)c1=O	n	n	n	n	7.1µM	n	n	n	n	n
Cc1cc(NC(=O)CN(C)CCOc2ccccc2)ccc1Br	n	n	n	n	16µM	u	n	n	n	n
Cc1[nH]n(-c2ccccc2)c(=O)c1/C=N/O	n	n	n	n	16µM	u	n	n	n	n
O=C(O)Cn1c2c(c3ccccc31)CSc1ccc(Cl)cc1-2	n	n	n	n	7.1µM	n[10.4 µM]	n	n	n	n
COc1ccc(C(=O)C2CCN(CC(=O)NCc3ccccc3)CC2)cc1	n	n	n	n	n	x	x	x	x	x
O=C(CN1C(=O)C2CC=CCC2C1=O)Nc1ccc(Br)cc1 (configuration not stated)	n	n	n	n	x	x	x	x	x	x
Cc1ccc(C)c(OCCOCCN2CC(C)OC(C)C2)c1C (configuration not stated)	n	n	n	n	17.7µM	n[10.4 µM]	n	n	n	n
Cn1c(=S)oc2ccccc21	n	n	n	n	n	x	x	x	x	x
COc1ccc(Br)cc1CN(C)CC(=O)NCc1ccc(F)cc1	n	n	n	n	14.1µM	n[10.4 µM]	n	n	n	n
COc1cccc(CCc2nnc(CCC(=O)N3CCN(Cc4ccccn4)CC3)o2)c1	n	11µM	n	n	5.6µM	n	n	n	n	n
COc1ccc(C(=O)NC(=S)Nc2cccnc2)cc1Cl	n	u	n	n	10µM	n[10.4 µM]	n	n	n	n
O=C(O)c1ccc(/C=N/Nc2ccc(Cl)nn2)cc1	n	n	n	n	25.1µM	u	n	n	n	u
CC(C)CC1NC(C(=O)O)Cc2c1[nH]c1ccccc21 (configuration not stated)	n	n	n	n	n	x	x	x	x	x
COc1ccc(CNC(=O)c2cc3cccc4c3n2CC(C)S4)c(OC)c1 (configuration not stated)	x	n	x	n[15.4 µM]	x	x	x	x	x	x

Compound activity: PubChem BioAssay, National Center for Advancing Translational Sciences (NCATS)
